Screening results (PubChem BioAssay)
CHO-K1 Ca ag = nonselective activator or artifact in parental CHO-K1 cells; Fluo-8 calcium fluorescence; scaled to maximal ATP response, vehicle zero; activation, % at 3 µM; 0.48% of 360,000 active; AID 602248; in the data active means activation above about 15%;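 further: untransfected CHO-K1 host cells lacking M1 receptor as counterscreen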
CHO-K1 Ca antag = M1 antagonist counterscreen hit in parental CHO-K1 cells; ATP-induced calcium, Fluo-8 fluorescence; inhibition, % at 3 µM; AID 602250; 0.6% of 360,000 active;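 active means inhibition above a per-plate cutoff, the plate's mean sample inhibition plus 3 SD, cut at about 24% in these data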
M1 antag = blocks human M1 muscarinic receptor; P11229; CHO-K1 hM1, Fluo-8 calcium fluorescence, ACh EC80 antagonist; inhibition, % at 3 µM; 1.3% of 360,000 active; AID 588852;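 active means percent inhibition above its own plate's cutoff, namely the mean of that plate's compound wells plus 3 SD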;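 further: peak over basal fluorescence ratio during 140 s after agonist addition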
Target sequence (P11229 whole entry, looked up): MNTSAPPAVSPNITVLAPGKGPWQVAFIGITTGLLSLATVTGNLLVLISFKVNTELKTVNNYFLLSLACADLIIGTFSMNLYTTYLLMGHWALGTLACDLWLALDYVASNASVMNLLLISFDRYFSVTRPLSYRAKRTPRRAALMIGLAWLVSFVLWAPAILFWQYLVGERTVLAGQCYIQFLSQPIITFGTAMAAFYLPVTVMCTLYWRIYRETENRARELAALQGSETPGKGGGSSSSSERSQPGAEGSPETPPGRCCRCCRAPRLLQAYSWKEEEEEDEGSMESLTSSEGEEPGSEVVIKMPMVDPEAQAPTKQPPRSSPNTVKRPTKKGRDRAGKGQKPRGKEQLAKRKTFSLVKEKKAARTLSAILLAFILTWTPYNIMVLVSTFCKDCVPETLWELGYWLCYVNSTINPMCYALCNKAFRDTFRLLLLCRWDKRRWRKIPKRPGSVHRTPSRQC
CHO-K1 Ca PAM = M1 PAM counterscreen hit in parental CHO-K1 cells; ATP EC20, Fluo-8 calcium fluorescence; 0% at ATP EC20, 100% at ATP max; activation, % at 3 µM; 0.02% of 360,000 active; AID 602247;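 active means activation above the run cutoff, the mean activation of all test compounds plus 3 SD, cut at about 40% in these data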;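 further: peak over basal fluorescence ratio in a 140 s read after ATP addition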
CHRM1 agonist = agonists of human M1 muscarinic receptor; P11229; CHO-K1 hM1, Fluo-8 calcium fluorescence, agonist mode; 0% DMSO, 100% acetylcholine EC100; activation, % at 3 µM; 0.33% of 360,000 active; AID 588814;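 active means activation above the run's mean compound activation plus 3 SD, cut at about 16% in these data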;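 further: peak over basal fluorescence ratio within a 140 s kinetic read after compound addition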
CHRM1 PAM = positive allosteric modulators of human M1 muscarinic receptor; P11229; CHO-K1 hM1, Fluo-8 calcium fluorescence, ACh EC20; 0% = ACh EC20, 100% = maximal ACh; activation, % at 3 µM; 0.088% of 360,000 active; AID 588819; in the data active means activation above about 19%, passing the limit was not always enough
A number is an active result; 0 = inactive. Only some compounds are listed: those with a hit (about 2.3% of all), similar ones and a draw of the others.

SMILES	CHO-K1 Ca ag	CHO-K1 Ca antag	M1 antag	CHO-K1 Ca PAM	CHRM1 agonist	CHRM1 PAM
CCOC(=O)N1CCN(C(=O)c2ccc(S(=O)(=O)Nc3ccc(C)cc3)cc2)CC1	0	0	32	0	0	0
C=CCn1c(SCC(=O)Nc2ncc(Cc3cc(C(F)(F)F)ccc3Cl)s2)nnc1-c1ccncc1	0	0	0	0	0	0
O=C(CCn1cccc1)NCc1ccc2c(c1)OCO2	0	27.3	0	0	0	0
O=C(CN1CCc2ccccc21)NCc1ccc2c(c1)OCO2	0	29.1	0	0	0	0
O=C(NCC(c1ccco1)N1CCCCC1)C(c1ccccc1)c1ccccc1 (centres undefined)	0	0	78	0	0	0
COc1ccc(CNC(=O)Cn2c(=O)n(CC(=O)N3CCCCC3)c(=O)c3sccc32)cc1	0	0	0	0	0	0
N#Cc1ccccc1Sc1ccccc1C(=O)NCC(c1ccco1)N1CCCC1 (centres undefined)	0	0	37	0	0	0
CCOc1ccc(NS(=O)(=O)c2ccc(C(=O)NCC3(N(C)C)CCCCC3)cc2)cc1	19	0	0	0	0	0
CCOC(=O)[C@@H]1[C@H]2COc3cc(OC)ccc3[C@H]2N2C(=O)N(c3ccc(C(F)(F)F)cc3)C(=O)[C@]12C	0	33	41	0	0	0
CCc1ccc(N=C2NC(=O)/C(=C/c3cc(OC)c(O)c(OC)c3)S2)cc1	0	0	0	0	0	0
COc1ccc(C(CNc2ncnc3sccc23)N(C)C)cc1OC (centres undefined)	0	0	0	0	0	0
Nc1sc(-c2ccccc2)n[n+]1Cc1cccc2cccnc12	0	0	66	0	0	0
CSc1ccccc1NC(=O)CSc1nnc(Cc2ccccc2)o1	0	0	0	0	0	0
CN(Cc1ccc(C(C)(C)C)cc1)C(=O)C1CCN(C(=O)Nc2ccccc2)CC1	0	0	0	0	0	0
COc1ccc(/C=c2\s/c(=C/C(=O)c3ccc(C)cc3)[nH]c2=O)cc1OC	0	0	0	0	0	0
O=S(=O)(Nc1nc2ccccc2[nH]1)c1ccc2ccccc2c1	0	0	65	0	0	0
COCc1ccc(CN2CCCC(CCC(=O)NCc3ccc(C)o3)C2)o1 (centres undefined)	0	0	0	0	0	0
CC1=[N+](C)N(c2ccccc2)C(=O)C1N=Cc1c(Cl)cccc1Cl (centres undefined)	16.3	0	0	0	0	0
O=C(CN1CCCCC1)NC1CCc2cc3c(cc21)CCC3 (centres undefined)	0	27	0	0	0	0
Cn1c(-c2ccc3c(c2)OCO3)cnc1NCc1ccccc1Cl	0	0	94	0	0	0
CCc1nc2ccc(C(=O)NCCOc3ccc(OC)cc3)cn2c1N(C)CCCc1ccccc1	0	0	35	0	0	0
CCCCC(=O)NC(=S)NNC(=O)c1ccc(OC)cc1	31.3	0	0	0	0	0
Cc1ccc(NC(=O)COc2ccc3c(c2)OCO3)c(Cl)c1	0	0	0	0	0	27
CCNC(=O)c1ccc(NC(=O)CC2SC(N3CCCC3)=NC2=O)cc1 (centres undefined)	0	0	0	0	0	28
CCCNC(=O)c1cc(C2CCCCN2C(=O)c2ccc(OC)cc2)on1 (centres undefined)	0	0	0	0	0	0
Oc1ccc(C[C@H]2CN([C@@H](Cc3ccc(O)cc3)CN3CCC[C@@H]3CN3C(=S)NC[C@@H]3Cc3ccccc3)C(=S)N2CC2CCCCCC2)cc1	0	0	0	0	0	0
CC1CCCN(CCOCCOc2ccc(Br)cc2Cl)C1 (centres undefined)	0	0	42	0	0	0
C=CCN1C=CC(=CC=C(C#N)C#N)C=C1	0	27	0	0	0	0
O=C(O)c1ccc([N+](=O)[O-])cc1-c1cc([N+](=O)[O-])ccc1C(=O)O	0	0	0	0	0	0
